# Rows were chosen to be rich in hits. Some 3.1% of all compounds tested hit in one or more screens of this group.
# Bim-Mcl-1: disrupts Bim peptide binding to human Mcl-1; Bead-based flow cytometry, Bim peptide-Mcl-1 binding; inhibition, % at 10 µM; 0.1% of 190,000 active; AID 1009; in the data active = inhibition above about 40%
# Target sequence (Q07820 whole entry, looked up): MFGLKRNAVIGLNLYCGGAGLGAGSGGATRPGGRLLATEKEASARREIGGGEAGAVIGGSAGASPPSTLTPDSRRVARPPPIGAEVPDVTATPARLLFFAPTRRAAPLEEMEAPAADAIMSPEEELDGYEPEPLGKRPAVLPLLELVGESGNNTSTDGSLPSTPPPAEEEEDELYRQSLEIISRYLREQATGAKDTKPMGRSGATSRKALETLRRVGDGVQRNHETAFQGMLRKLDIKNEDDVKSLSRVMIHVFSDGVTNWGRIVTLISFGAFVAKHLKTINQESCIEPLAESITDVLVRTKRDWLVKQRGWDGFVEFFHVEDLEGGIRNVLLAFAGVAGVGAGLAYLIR
# NCF1 inh: inhibitors of human p47phox binding; p47phox/p22phox peptide binding, fluorescence polarization, 2 h; inhibition, % at 24.7 µM; 0.53% of 220,000 active;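 active = inhibition above about 30%, limit read from the data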
# 14-3-3 Bad inh: disrupts binding of bovine 14-3-3 zeta to phospho-Bad peptide; P63103; TR-FRET 14-3-3zeta/Dy647-pBad peptide displacement, 1 h; inhibition, % at 21.7 µM; 0.71% of 220,000 active; AID 781;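 active = inhibition above about 70%, limit read from the data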
# Mcl1-Bid inh: disrupts binding of human Mcl-1 to Bid peptide; AID 1021; TR-FRET Mcl-1/Bid-Dy647 peptide binding, 1536-well; Q07820; inhibition, % at 21.7 µM; 0.97% of 220,000 active;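 active = compounds that cut the binding signal by more than half at the single screening dose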;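 note: His-tagged Mcl-1 with europium anti-His antibody binding Bid BH3 peptide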
# Mcl1-Noxa inh: Mcl-1/Noxa interaction inhibition. Q07820. 1.5% of 220,000 active. inhibition, % at 21.7 µM. AID 1022. TR-FRET Mcl-1/Noxa peptide binding, 2 h;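 active = compounds that cut the protein-peptide binding signal by more than 50% relative to plate controls in a single-dose test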;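 note: His-tagged Mcl-1 with rhodamine Noxa BH3 peptide and terbium anti-His antibody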
# Hits are given with their value; . = inactive; / = not tested or not shown; ! = a repeat was not active; [ ] = remark or other dose.
SMILES,Bim-Mcl-1,NCF1 inh,14-3-3 Bad inh,Mcl1-Bid inh,Mcl1-Noxa inh
Cc1cc2c(C(C)C)c(O)c(O)c(C=O)c2c(O)c1-c1c(C)cc2c(C(C)C)c(O)c(O)c(C=O)c2c1O,.,.,82[fluorescence artefact?],100,118
O=C1NC(=O)C(=Cc2ccc(SC3CCCCC3)o2)C(=O)N1,.,.,.,.,72
COCCOC(=O)c1c(C)oc2ccc(OC(=O)N(C)C)cc12,.,.,.,.,.
CN1C(=O)C(=Cc2sc(=O)n(-c3ccccc3)c2N2CCCCC2)C(=O)N(C)C1=O,/,83,.,97,.
CCOc1ccc(N2C(=O)/C(=C\c3cccs3)C(=O)NC2=S)cc1,.,.,.,.,67
c1ccc(CCN2CCC(N3CCN(c4ccccc4)CC3)CC2)cc1,.,.,.,.,.
Cc1ccc(N2C(=O)NC(=O)/C(=C/c3ccoc3)C2=O)cc1,/,.,75,.,77
O=[N+]([O-])c1cc2c(cc1CNCCc1ccc3c(c1)OCO3)OCO2,.,.,.,56,.
Cc1ccc2cccc(OC(=O)N(C)c3ccccc3)c2n1,.,.,.,.,.
CN(C)c1ccc(C=C2C(=O)NC(=O)NC2=O)cc1[N+](=O)[O-],.,.,.,.,.
Cc1ccc(N2C(=O)NC(=O)/C(=C\c3cnc(-c4ccccc4)nc3)C2=O)cc1,.,.,.,.,75
O=C(COc1ccccc1)N1CCN(Cc2c[nH]c3ccccc23)CC1,.,.,81,68,.
CN1C(=O)CN=C(c2ccc(Cl)cc2)c2cc(Cl)ccc21,.,.,.,97,.
O=Cc1c(C(=O)O)n(Cc2ccc(Cl)cc2)c2ccccc12,.,.,.,.,65
Cc1ccc(C(=O)C2(C)N(O)C(C)C(c3cccs3)=[N+]2[O-])cc1 (stereo unspecified),.,.,.,.,.
Cc1nnc2n1-c1ccc(Cl)cc1C(c1ccccc1)=NC2,.,.,.,.,.
Cc1c2ccncc2c(C)c2c1[nH]c1ccccc12,.,95,.,.,.
O=C1NC(=S)N(c2ccccc2F)C(=O)/C1=C\c1cccs1,.,.,.,.,86
CN(C)c1ccc(C=C2C(=O)NC(=S)NC2=O)cc1[N+](=O)[O-],.,.,.,.,65
Cc1cccc(N2CCc3c2nc2ccccc2c3N)c1,.,.,78![fluorescence artefact?],.,.
FC(F)(F)/C(=N\P(=S)(N1CCOCC1)N1CCOCC1)N1CCOCC1,.,.,.,.,.
CNC(C(=O)c1ccccc1)C(OC(C)=O)c1cccc([N+](=O)[O-])c1 (stereo unspecified),/,.,.,.,.
O=C(c1ccc2c(c1)ncn2-c1ccc(F)cc1F)N1CCC2(CC1)OCCO2,.,43,.,.,.
Cc1cccc(-n2c(O)c(C=NCc3cccnc3)c(=O)[nH]c2=O)c1C,.,.,.,.,.
COc1cc(CN2CCN(C(=O)COc3ccccc3)CC2)cc(OC)c1OC,.,.,78,.,.
SMILES,Bim-Mcl-1,NCF1 inh,14-3-3 Bad inh,Mcl1-Bid inh,Mcl1-Noxa inh
Cc1cccc(OCC(=O)N2CCN(Cc3ccc4c(c3)OCO4)CC2)c1,.,.,.,.,.
CCCCN(Cc1ccccc1)C1CCN(CCc2ccccc2)CC1,.,.,.,.,51
CN1C(=O)c2ccccc2NC(=O)[C@]12O[C@@H]2c1ccccc1,.,.,.,.,.
N#CSCC(=O)N1c2ccccc2CCc2ccccc21,.,.,.,.,.
CCOc1ccc2[nH]c(=O)c(CN(CCO)C3(c4nnnn4C4CCCCC4)CCCCC3)cc2c1,.,.,.,.,.
CCC(=NC(C)c1ccccc1)c1c(O)[nH]c(=O)[nH]c1=O (stereo unspecified),/,.,.,90,.
CCC(=NCCC(c1ccccc1)c1ccccc1)c1c(O)[nH]c(=O)[nH]c1=O,.,.,.,.,.
Cc1cccc(OCC(=O)N2CCN(Cc3ccncc3)CC2)c1,.,.,.,60,.
C/C(=N\N1CCCCCC1)c1c(O)n(C)c(=O)n(C)c1=O,/,.,.,.,.
COC(=O)c1ccc(CN2CCN(Cc3ccccc3)CC2)cc1,.,.,76,.,.
C=CCN1CC[C@]23c4c5ccc(O)c4OC2C(=O)CC[C@@]3(O)C1C5 (stereo partly specified),/,.,.,.,.
CCCCCCNC(=O)N[C@H](Cc1ccc(O)cc1)C(=O)NCCC[C@H]1CN2C(=NC[C@H]2CCC)N1CC1CCC1,/,60,.,.,.
CCOc1ccc(N2C(=O)NC(=O)/C(=C\c3ccccc3[N+](=O)[O-])C2=O)cc1,/,.,.,.,.
CNC(=S)NC1CC2CCCC(C1)N2CC(C)C (stereo unspecified),.,40,.,.,.
COc1ccc(C2=CC(c3ccc(OC)c(OC)c3)c3c(c4ccccc4oc3=O)O2)cc1OC (stereo unspecified),/,.,.,.,.
O=[N+]([O-])c1ccccc1CNCCc1ccc(F)cc1,.,.,.,.,.
CN(C)C1=NC(N(C)C)=NP(N(C)C)(N(C)C)=N1,.,.,.,.,.
CN1CCC(N(C)c2nc(-c3ccc([N+](=O)[O-])cc3)nc3ccccc23)CC1,.,.,.,.,94
O=C(COc1ccc2ccccc2c1)N1CCN(CC2CC3C=CC2C3)CC1 (stereo unspecified),.,.,.,.,.

# Bioassay records deposited in PubChem by several laboratories.
